# High-throughput results from PubChem.
# NTR1 agonist – NTR1 (human) agonism | NTR1-U2OS beta-arrestin-GFP spot imaging, agonist mode | P30989 | 330,000 tested, 0.17% active | activation, % at 20 µM;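 active = activation at or above 40% of the spot to cytoplasm intensity ratio, with at least 20 cells analyzed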;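 note: 0% = DMSO without peptide and 100% = 100 nM NTR1 peptide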
# Target sequence (P30989 whole entry, looked up): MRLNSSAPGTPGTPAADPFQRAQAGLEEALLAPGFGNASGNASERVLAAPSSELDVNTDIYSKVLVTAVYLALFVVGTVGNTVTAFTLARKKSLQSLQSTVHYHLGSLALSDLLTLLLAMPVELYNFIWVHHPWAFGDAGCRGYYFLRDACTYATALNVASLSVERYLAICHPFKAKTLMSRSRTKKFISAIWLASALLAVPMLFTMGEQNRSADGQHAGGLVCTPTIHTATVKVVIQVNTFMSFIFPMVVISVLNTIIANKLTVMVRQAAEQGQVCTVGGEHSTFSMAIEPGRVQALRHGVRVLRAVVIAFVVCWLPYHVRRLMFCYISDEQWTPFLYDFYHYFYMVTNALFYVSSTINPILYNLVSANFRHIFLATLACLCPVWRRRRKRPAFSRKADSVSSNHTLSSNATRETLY
# CRFR2-BP antag – blocks CRF-induced signaling of the CRF-BP/CRF-R2 complex; 350,000 tested, 0.59% active; inhibition, % at 11.8 µM; AID 588475; HEK293 CRF-R2/CRF-BP, CRF-induced calcium fluorescence;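 active = inhibition of the ligand-induced calcium signal above about 50% at the single tested concentration, limit read from the data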
# CRFBP-R2 agonist – agonists of human CRF-binding protein/CRF-R2 receptor complex; HEK293 CRF-R2/CRF-BP, calcium dye fluorescence (FLIPR); percent of saturating CRF peptide response; activation, % at 13.2 µM; 350,000 tested, 0.46% active; AID 588473;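 active = activation of at least 50%, plus an integration ratio under a set limit after plate pattern correction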;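 note: plate controls were neutral control wells without compound for no effect and CRF at EC100 for full effect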
# V-ATPase pHluor – yeast V-ATPase proton transport regulation by pHLuorin. S. cerevisiae, pHLuorin cytosolic pH fluorescence. 350,000 tested, 0.37% active. response, % at 10 µM; in the data active = response mostly above about 7.3%, no sharp cut-off; inactive = mostly below about 5.4%; note: actives read high
# * marks the source's active call; other numbers are inactive results; . = no result given. Hits are enriched below; roughly 1.5% of the tested compounds scored in any of these assays.
SMILES,NTR1 agonist,CRFR2-BP antag,CRFBP-R2 agonist,V-ATPase pHluor
COc1cccc(C2C(C(=O)c3sc(C)nc3C)=C(O)C(=O)N2CCN2CCOCC2)c1OC (stereo unspecified),-1,10,0,0
CCC/C(=N\NC(=O)C1CC1)c1ccccc1,1,65*,-2,-1
O=C(NCc1ccccc1)c1cc[n+](CC(=O)c2cccs2)cc1,0,-6,2,-1
CCOc1cccc(/C=C(/C#N)c2nc3ccccc3[nH]2)c1OCC(=O)O,2,1,0,2
CCCN1C(=O)c2ccccc2NC1c1ccc(OC)c(CSc2ccccn2)c1 (stereo unspecified),3,50*,-2,-2
CN(CC(=O)Nc1ccccc1Cl)C(=O)COC(=O)c1nc(Cl)c(Cl)c(Cl)c1Cl,15,-4,3,1
Cc1ccc(C)c(-n2c3nc(=O)[nH]c(=O)c-3cc3cc([N+](=O)[O-])ccc32)c1,.,-130,61*,-7
OC(CNCCc1ccc(C(F)(F)F)cc1)COC(c1ccccc1)c1ccccc1 (stereo unspecified),66*,-37,7,2
Cc1cc(S(=O)(=O)Nc2ncnc3sccc23)ccc1F,.,-11,0,.
Cc1ccc(C)c2sc(NC(=O)c3ccc(N4C(=O)CCC4=O)cc3)nc12,1,-115,116*,3
COc1ccc(C(=O)NC(Oc2ccccc2)C(Cl)(Cl)Cl)cc1 (stereo unspecified),-1,113*,12,0
Cc1cc(C)nc(NS(=O)(=O)c2ccc(NC(=O)CSc3nc(-c4ccccc4)c(C#N)c(=O)[nH]3)cc2)n1,0,2,-2,-1
CCCc1cc(C(=O)NC(C)C2CCCO2)cs1 (stereo unspecified),0,-3,1,-1
Cc1ccc(S(=O)(=O)N2[C@@H](c3ccc(Br)cc3)C(C(=O)O)=CC[C@H]2c2cccc(C)c2)cc1,8,86*,-2,-1
Cc1[nH]c(=O)[nH]c(=O)c1S(=O)(=O)N1CCCC(C(=O)N2CCN(c3ccccc3Cl)CC2)C1 (stereo unspecified),-1,74*,-3,0
Cc1c(NC(=O)NC(=O)c2ccc(F)cc2)c(=O)n(-c2ccccc2)n1C,0,-3,-1,0
CNc1ncnc2c1ncn2-c1ccccc1,.,22,-2,5
O=C(O)c1cc([N+](=O)[O-])ccc1N1CCCCC1,-1,-3,-3,-2
Cc1cc(C)c2nc(NC(=O)c3ccc4c(=O)n5c(nc4c3)CCCCC5)sc2c1,7,59*,-1,-2
Cc1nnc(SCC(=O)N(C)Cc2ccccc2)[nH]c1=O,1,88*,0,5
N#C/C(=N\Nc1cccc(Cl)c1)C(=O)c1ccccc1,5,47,58*,-7
O=C(Nc1ccccc1)Nc1cc(Cl)cc(Cl)c1,12,39,18,0
CCCCCC(=O)N1CC2(CC(c3cccc(NC(=O)CC)c3)=NO2)C[C@H]1C(N)=O (stereo partly specified),8,79*,3,4
CC(C)CCOP(=O)(c1ccc(N(C)C)cc1)C(Nc1ccccc1)c1ccc(N(C)C)cc1 (stereo unspecified),4,111*,8,0
CC(CNC(=O)c1ccc(NC2=NC3CS(=O)(=O)CC3S2)cc1)c1ccccc1 (stereo unspecified),0,-122,50*,-1
SMILES,NTR1 agonist,CRFR2-BP antag,CRFBP-R2 agonist,V-ATPase pHluor
CC(=O)N/N=C\c1cccc(OC/C=C/c2ccccc2)c1,1,16,2,-1
O=C(CCS(=O)(=O)c1ccc(F)cc1)N1CCOCC1,-1,10,-1,-2
CCOC(=O)C1=C(C)N(C)C(=O)NC1c1cc2c(cc1[N+](=O)[O-])OCO2 (stereo unspecified),-2,-4,2,-2
CC(SCC(=O)Nc1ccc(F)cc1)c1nc2ccccc2c(=O)[nH]1 (stereo unspecified),1,-4,1,-4
COc1ccc(CNC(=O)CCc2nc3cc(S(=O)(=O)N(C)C)ccc3n2C)cc1OC,1,64*,-1,5
CCOC(=O)c1sc(N=NC2=C(O)CC(C)(C)CC2=O)c(C(=O)OCC)c1C,10,0,4,1
Cc1cc([N+](=O)[O-])nn1CCCC(=O)Nc1cc(Cl)ccc1Cl,0,-2,0,-2
O=C([C@@H]1CCCN1C1=NS(=O)(=O)c2ccccc21)N1CCN(c2ccccc2)CC1,.,7,-2,1
CC1(C)CC(=O)C2=C(C1)N(Cc1ccco1)C(=O)C2(O)C(F)(F)F (stereo unspecified),0,94*,-1,2
O=C(NCCc1ccccc1)c1cccc2c1C(=O)c1ccc(N3CCOCC3)cc1S2(=O)=O,-2,-1,26,1
Cc1cc(N2CCN(S(=O)(=O)c3ccc(Cl)c(Cl)c3)CC2)c2ccccc2n1,17,-2,1,0
CC(C)CN(CC(C)C)C(=O)CCCC(=O)N(CC(C)C)CC(C)C,-2,53*,7,1
COc1cccc(CNS(=O)(=O)c2ccc3c(c2)N(C)CCO3)c1,0,16,0,0
N/C(=N\OC(=O)COc1ccc(Cl)cc1Cl)c1ccccn1,0,-1,-1,1
COC(=O)Cc1ccc(NC(=S)NCCC(C)C)cc1,-1,88*,-2,2
CC(=O)c1sc(=S)n(-c2ccccc2)c1C,0,-1,0,-1
O=C1C(F)=CC(COC(c2ccccc2)(c2ccccc2)c2ccccc2)OC1n1cc(F)c(=O)[nH]c1=O (stereo unspecified),.,-45,55*,-1
O=c1oc2ccc3ccccc3c2cc1-c1nnc(-c2ccccc2)o1,10,61*,2,10
Cc1nn(C)c(C(=O)N/N=C/c2cccc(Oc3ccccc3)c2)c1Br,3,-54,58*,-2
CN(Cc1ccccc1)C(=O)c1cccc(NC(=O)Cc2ccc(NC(=O)C3CCCN(C(=O)CCc4ccccc4)C3)cc2)c1 (stereo unspecified),.,57*,4,-3
Cc1nc(-c2ccncc2)nc(NCCNc2ccc(C(F)(F)F)cn2)c1Cl,3,118*,3,-4
O=C(NCc1ccc(F)cc1)c1cccc2c1C(=O)c1ccc(N3CCC(N4CCCCC4)CC3)cc1S2(=O)=O,.,-36,17,1
COc1cc(/C=C2/C(=O)NN(c3cccc(C)c3)C2=O)cc([N+](=O)[O-])c1O,1,-3,-2,-3
Cc1cc(NC(=O)COC(=O)CNS(=O)(=O)c2c(F)cc(F)cc2Br)no1,-1,-14,-3,-3
CCCn1nc(-c2ccccc2)c2nc3ccccc3nc21,6,-43,106*,.
SMILES,NTR1 agonist,CRFR2-BP antag,CRFBP-R2 agonist,V-ATPase pHluor
O=C1c2cccnc2C(Nc2ccc(F)c(Cl)c2)N1Cc1cccs1 (stereo unspecified),3,-13,-1,0
O=[N+]([O-])c1ccc(Cc2ccccn2)c([N+](=O)[O-])c1,19,-6,-1,2
CN(C(=O)c1ccc(S(=O)(=O)NC2CCCC2)cc1)C1CCCCC1,2,-75,51*,0
Oc1ccccc1CC=NC1CCCCC1,.,16,1,9
CC(C)(C)c1ccc(C(=O)N2CCC(=O)N(C(CO)Cc3ccccc3)CC2)cc1 (stereo unspecified),6,-7,51*,0
CCc1ccc(Nc2n[n+](-c3ccccc3)c(/C=C/c3ccccc3)s2)cc1,2,.,.,.
